Only a sample is shown.
aSyn 5UTR act: Activators working through SNCA 5'UTR binding (MLPCN). activity score, % (tested at 7.5 µM), hits read low. hit rate 7.1% among 300,000. AID 1814. alpha-synuclein 5'UTR reporter, activators screen; in the data active = activity score below about -60%
The depositor's hits bear a star.

SMILES	aSyn 5UTR act
CCOCC(=O)Nc1c(C(=O)Nc2ccc3c(c2)OCO3)oc2ccccc12	-151*
O=C(COc1ccc(Cl)cc1)Nc1cccc(-c2ccc(N3CCOCC3)nn2)c1	-71*
Cc1ccc(/C=N/NC(=O)NC23CC4CC(CC(C4)C2)C3)o1	-83*
Cc1ccc(-c2cc(C(=O)N/N=C/c3c(C)nn(C)c3C)c3ccccc3n2)cc1C	-73*
Oc1ccc(/C=N/Nc2ccnc3cc(Cl)ccc23)c(O)c1	-227*
N#CCc1ccc(NC(=O)Nc2cccc(Cl)c2)cc1	-143*
COc1ccc(-c2nc3ccccc3n2OC(C)C(=O)O)cc1 (centres undefined)	-196*
CCOC(=O)N1CCN(C(=O)c2ccc3oc(CCCc4ccccc4)nc3c2)CC1	-150*
O=C1/C(=C/N(C(=O)c2ccco2)c2ccc(Br)cc2)Sc2ccccc21	-241*
O=C(Nc1ccccn1)c1ccc(NC(=O)c2ccco2)cc1	-141*
O=C(CSc1ccc(-c2ccccn2)nn1)N1CCCCC1	-66*
Cc1ccc(OCC(=O)c2ccc3c(c2)CCCC3)cc1C	-84*
Clc1cccc(-c2cc3nc4c(c(NCc5ccco5)n3n2)CCCC4)c1	-115*
COc1cc(/C=N/NC(=O)c2ccncc2)ccc1OCC(=O)Nc1ccccc1	-100*
COc1cccc(-c2nnc(Nc3nc4c(F)cccc4s3)o2)c1	-145*
Cc1cc(Cl)ccc1NC(=S)Nc1ccccn1	-91*
C/C(=C\C(=O)Nc1nccs1)c1ccccc1	-197*
Clc1ccc(-n2nnc(-c3nccs3)n2)cc1Cl	-92*
COC(=O)c1ccc(NC(=O)c2ccc(OC(C)=O)c(OC)c2)cc1	-148*
Cc1ccc(C(=O)Nc2ccc(F)cc2)o1	-73*
COc1ccc2c(c1)c(C(=O)N/N=C/c1ccc(Br)cc1)c(C)n2C	-116*
O=c1c2c(nc3cc(-c4ccccc4)[nH]n13)CCS2	-99*
Cc1ccc(NCCC(=O)c2cccc([N+](=O)[O-])c2)c(C)c1	-201*
O=C(Nc1ccc(Br)cc1)N1CCCCCC1	-144*
COc1ccccc1/C=C/C(=O)N1CCC(c2ccccc2)C1 (centres undefined)	-177*
SMILES	aSyn 5UTR act
O=C(O)CCCN1C(=O)/C(=C/c2ccc(-c3nc4ccccc4s3)o2)SC1=S	-76*
O=C(Nc1ccc(Cl)c(Cl)c1)OCc1cccnc1	-73*
CCN1CCN(Cc2ccc(NC(=O)c3ccc(C)c(NC(=O)C(=O)c4c[nH]c5ccccc45)c3)cc2C(F)(F)F)CC1	112
O=C(/C=C/c1ccnc2ccccc12)c1cccs1	-80*
COc1ccc2cc(C(=O)N3CCN(C)CC3)[nH]c2c1	-154*
O=C(NNC(=O)c1cccc2ccccc12)c1ccc2c(c1)OCO2	-94*
CC(=O)c1c(C)[nH]c(C(=O)Nc2nccs2)c1C	-135*
COc1ccc(C(=O)Cc2cc3ccccc3oc2=O)cc1	-125*
Cc1[nH]nc2nc(SCC(=O)NCCC3=CCCCC3)n(-c3ccc(Br)cc3)c(=N)c12	75
Cc1ccc(-c2nc3ccccc3o2)cc1NC(=S)NC(=O)c1cc2ccccc2o1	-111*
Cc1nnc(SCC(=O)Nc2nc3c(s2)CC(C)CC3)s1 (centres undefined)	-75*
CCOC(=O)Nc1sc2c(c1C#N)CCCC2	-123*
Cc1ccc(S(=O)(=O)Nc2cccc3cccnc23)c([N+](=O)[O-])c1	71
CCn1c(C)nc2cc(C(=O)NNC(=S)Nc3ccccc3Cl)ccc21	-110*
Cc1cc(-c2sccc2Br)nc(-n2cccc2)n1	-87*
O=C1N=C(N2CCCCC2)SC1=C1CCCC1	-81*
Cc1ccc(C2CC(c3ccccc3)=NN2c2ccccc2)o1 (centres undefined)	-232*
O=C(COc1ccc(/C=N/NC(=O)c2ccccc2O)cc1)Nc1ccccc1	-126*
Cc1ccc2nc(SCn3nnc4ccccc4c3=O)[nH]c2c1	-139*
CCCNc1nc(-c2ccccc2)c(C(=O)OCC)cc1C#N	94
Cc1ccccc1NC1=C(Cl)C(=O)N(C2CCCCC2)C1=O	-133*
Cc1cccc(NC(=O)C2COc3ccccc3O2)n1 (centres undefined)	-71*
CC(=O)N(C)c1ccc(NC(=O)Nc2ccc(Cl)cc2)cc1	-135*
CCOC(=O)c1cnn(-c2ccc(C(C)C)cc2)c1NC(=O)C1CCC1	-81*
Cc1ccc(C(=O)Nc2ccc3c(c2)nc2n3CCSC2)cc1	-67*
SMILES	aSyn 5UTR act
COc1cccc2c1C(=O)c1c(O)c3c(c(O)c1C2=O)C[C@](O)(C(C)=O)C[C@H]3O[C@@H]1C[C@@H](N)[C@@H](O)[C@@H](C)O1	111
Cc1ccc(C(=O)O/N=C(\N)c2ccccn2)c(Cl)c1	108
CCCCOc1ccc(-c2ncc(C(=O)O)c(C)n2)cc1	-123*
O=C(NCCN1CCOCC1)c1noc2c1CCc1ccccc1-2	-104*
COc1ccc(OCCn2c(=O)sc3ccccc32)cc1	-142*
COC(=O)c1ccc(CSC2=NCCS2)cc1	-83*
O=C1Nc2ccccc2S/C1=C/Nc1cccc(Cl)c1	-203*
Cc1cc(C(=O)Nc2ccc3c(c2)OCCO3)c(C)o1	-113*
Cc1cc(C(=O)NCCC2=CCCCC2)c(C)o1	-123*
Cc1cc(=O)[nH]c(N/N=C/c2cc(C)n(CC(F)(F)F)c2C)n1	-89*
O=C(Nc1ccc2c(c1)OCCO2)C1CC1c1ccccc1 (centres undefined)	-123*
Cc1cccc(NC(=O)Cn2nnc3ccccc32)c1	-104*
COc1ccc(C(=O)c2ccc(OC)cc2O)c(O)c1	-120*
CN(C)CCN(C(=O)c1ccc(Br)s1)c1nc2cc3c(cc2s1)OCCO3	-72*
N#Cc1cc(C#N)c(N2CCN(c3ccccn3)CC2)nc1N	-204*
Cc1nc2ccccc2c(=O)n1/N=C/c1ccccc1F	-101*
COCCCNC(=S)NC(=O)c1ccc(C)cc1	-125*
CC(C)c1ccc(C(=O)N(c2ccccn2)C(C)c2ccco2)cc1 (centres undefined)	-161*
Cc1cc(N/N=C/c2ccc(O)cc2O)nc(-c2ccccc2O)n1	75
N/C(=N\OC(=O)CCCc1ccccc1)c1ccccc1Cl	-98*
COC(=O)c1ccc(Sc2ccc(C)cc2)c(N)c1	-141*
CCOC(=O)CNC(=O)CSc1nnc(NC(=O)c2ccc(C)cc2)s1	74
CC(C)=C1C2C=CC1C1C(=O)N(c3ccc4c(c3)OCO4)C(=O)C21 (centres undefined)	-86*
COc1ccc(-n2ncc3c(NCC4CCCO4)ncnc32)cc1 (centres undefined)	-140*
NNCCc1ccccc1	-133*
SMILES	aSyn 5UTR act
CC(C)c1c(C(=O)N/N=C/c2ccc(OCc3ccc(F)cc3)cc2)nnn1-c1nonc1N	-72*
COC(=O)c1cn(C(=O)/C=C/c2ccc(OC)c(OC)c2)c2ccccc12	-78*
CCCn1cnc2c(sc3nc4c(cc32)CSC(C)(C)C4)c1=O	-105*
CN(C)/C=C(\C#N)C(=O)Nc1ccc(F)c(Cl)c1	-143*
C=CCNS(=O)(=O)c1nc(C)c(Cl)c(C)c1C#N	-110*
Cc1cc(OCc2cc(C(=O)N(C)CCc3cnn(C)c3)no2)cc(C)c1Cl	-145*
CC(=O)NC(CC(=O)Nc1ccc2c(c1)OCCO2)c1ccccc1 (centres undefined)	-77*
COc1ccc(NS(=O)(=O)c2cc(-c3cnc(C4CC4)o3)ccc2C)cc1	82
CC(=O)Nc1cccc(C(=O)/C=C/c2ccc(C)cc2)c1	-123*
N=c1oc2ccccc2cc1C(=O)NC1CCCCCC1	-116*
CSc1ccc(/C=C/C(=O)c2ccc(O)cc2)cc1	-172*
O=c1[nH]cnc2sc(-c3ccccc3)cc12	-86*
COc1ccc(C(=O)N2CCc3ccccc32)cc1	-89*
